High-throughput results: PubChem, Center for Chemical Genomics, University of Michigan
This is one part of a sample in which hits are shown more often than they occur.
Dicer inh: human Dicer pre-microRNA cleavage inhibition; Q9UPY3; cat-ELCCA pre-miR-21 Dicer processing, chemiluminescence; active compounds read high; z-score at 25 µM; 47,000 compounds, 6% hits; in the data active means z-score above about 3, passing the limit was not always enough;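 further: plate controls were vehicle for no effect and no enzyme for full effect; higher signal means more uncleaved substrate so more Dicer inhibition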
* hit, by the source's call.

SMILES | Dicer inh
O=C(O)CCC(=O)Nc1ccc(C(=O)O)c(O)c1 | 6.1*
Cc1nc2sc3c(NCCC(C)C)ncnc3c2c2c1COC(C)(C)C2 | 0.04
Cc1ccc(N2C(=O)C(c3ccccc3)C(N3CCOCC3)C2=O)cc1 (centres undefined) | 3.1*
COC(=O)c1nn(-c2ccc(F)cc2)ccc1=O | -0.48
Cc1c(C#N)c(NC(=O)c2ccc(Cl)cc2)n(Cc2cc(C(F)(F)F)cc(C(F)(F)F)c2)c1C | -0.98
O=C1CC(c2ccccc2Cl)Cc2nc(NCCc3ccccc3)ncc21 (centres undefined) | -0.73
COC(=O)C1=C(C)NC2=C(C(=O)CCC2)C1c1ccc(N2CCOCC2)c([N+](=O)[O-])c1 (centres undefined) | 1.9
Nc1nc2c(-c3ccccc3)c(C(F)(F)F)sc2s1 | 4.2*
Cc1c(CC(=S)N2CCOCC2)sc2ccccc12 | -0.68
Cc1ccc(Nc2nc(-c3ccc(O)cc3)cs2)nc1 | 4.4*
COc1ccc(/C=N/NC(=S)NN)cc1 | -7.3
O=C(O)CCCc1c[nH]c2ccccc12 | 0.68
Cc1c(NC(=O)c2cc3ccccc3c(=O)s2)c(=O)n(-c2ccccc2)n1C | 0.44
Cc1cc(C(=O)NNC(N)=S)nn1C | 0.51
O=C(Nc1cnc2ccccc2c1)c1ccncc1 | 3.1*
CSc1cc(-c2nccs2)nn1C(C)=O | 1.2
C=C1SC(Nc2ccccc2OC)=NC1(C)C | -1.3
CC(C(=O)c1ccc(-c2ccccc2F)cc1)N1CCN(c2ccc(C#N)cc2)CC1 (centres undefined) | 0.28
COc1ccc(-c2nc3cc(NS(=O)(=O)c4ccccc4)ccc3o2)cc1Br | 1.1
Clc1ccccc1-c1cc2ccccc2[nH]1 | 4*
COc1ccc(S(=O)(=O)NC(C)c2ccccc2)cc1-c1nnc2c3ccccc3c(C)nn12 (centres undefined) | 1.8
Cc1onc(-c2c(Cl)cccc2Cl)c1NC(=O)NC(C)C | 0.43
Cc1nc(N2CCN(c3ccccn3)CC2)nc2c1C(=O)CC(c1ccc(Cl)cc1)C2 (centres undefined) | -0.26
O=C(CCc1ccccc1)N1CCC(c2ccccc2)C1 (centres undefined) | -1.4
CCOCCOC(=O)C1=C(C)NC2=C(C(=O)CC(c3cccs3)C2)C1c1ccc(F)cc1 (centres undefined) | 0.73
SMILES | Dicer inh
CSc1nnc2c(n1)OC(c1ccc(C)o1)N(C(C)=O)c1ccc(Br)cc1-2 (centres undefined) | -0.9
COC(OC)c1ccc(C#N)c(SC)n1 | 0
Cc1cc(CNC(=O)c2cc(F)cc3c2OCOC3)no1 | -0.37
Nc1ccc2nc(-c3ccccc3)oc2c1 | 4*
CCOC(=O)COc1cc2c(C(=O)OC(C)C)c(C)oc2cc1Br | 1.2
CCOC(=O)CSc1nc(-c2ccccc2)cn1-c1ccc(OC)cc1OC | -0.6
COc1ccc(C2Nc3ccccc3-c3cc(C)nn32)c(OC)c1 (centres undefined) | 0.44
O=C(COc1ccccc1)NC1C(=O)N2C(C(=O)O)=C(Cl)CSC12 (centres undefined) | -0.43
Cc1ccccc1C1CC(c2ccccc2Cl)Nc2nc(N)nn21 (centres undefined) | -0.09
COc1ccccc1C1CCN(S(=O)(=O)c2ccc(C)cc2)CC1 | -0.71
CCSCCOC(=O)C1=C(C)NC2=C(C(=O)CC(c3ccccc3)C2)C1c1ccccc1F (centres undefined) | 4*
Cn1c(=O)c2c(ncn2CC(=O)Nc2nncs2)n(C)c1=O | 8.2
NC(=O)Cn1nc2sc3ccccc3n2c(=O)c1=O | -1.3
O=C(O)c1nnn(-c2ccccc2Oc2ccc(Cl)cc2Cl)c1-c1ccccc1 | 1.8
COc1ccc2[nH]c(=O)c(-c3noc(-c4ccccc4Br)n3)cc2c1 | -0.24
C=CCOc1ccc(/C(O)=C2/C(=O)C(=O)N(CCCOC)C23C(=O)N(C)c2ccccc23)cc1C (centres undefined) | 2.7
CCCCCOC(=O)Cn1nnc2sc3c(c2c1=O)CCC(C)C3 (centres undefined) | 3.5*
O=c1[nH]nc2nnc3cc(Cl)ccc3n12 | -0.68
C=CCN1C(=O)/C(=C\c2ccc(OCc3ccccc3)cc2)N=C1c1ccccc1 | 0.88
C=C(c1ccccc1)c1ccc(OC)cc1 | 0.46
CCCCCCC(=O)Oc1ccc(N2C(=O)CCC2=O)cc1 | 1.4
COc1ccc(OCC(O)CNC(=S)Nc2ccccc2)cc1 (centres undefined) | 1.5
Cn1c(=O)n(C)c2cc(S(=O)(=O)N3CCCC3)ccc21 | 3.5*
COc1ccc(S(=O)(=O)Nc2sccc2C#N)cc1 | -2.2
Nc1nc(SCc2ccc(C(=O)NCCO)cc2)nc2sc3c(c12)CCCC3 | 1.3
SMILES | Dicer inh
C=CCOc1ccc(C2c3c(oc4cc(C)c(C)cc4c3=O)C(=O)N2CCCN2CCOCC2)cc1 (centres undefined) | 0.07
COc1ccc(C2CC(=O)C3=C(C2)NC(C)=C(C(=O)OCC(C)C)C3c2ccc(F)cc2)cc1 (centres undefined) | 5.2
Cc1ccc2c(=O)c(C(=O)c3ccccc3)coc2c1 | 5.5*
O=C(NCc1cccs1)c1cc2n(n1)C(C(F)(F)F)CC(c1ccco1)N2 (centres undefined) | -0.87
Cn1nccc1NC(=O)CN(CC(=O)O)Cc1ccccc1 | -3
COCCOC(=O)C1=C(C)NC2=C(C(=O)CC(c3cccs3)C2)C1c1ccsc1 (centres undefined) | 1.4
Cc1occc1C(=O)C(C#N)=C1SCCCCS1 | -0.89
Fc1ccc(-c2cn3cc(Cc4ccccc4Cl)sc3n2)cc1 | 0.06
O=C(CSc1ccccn1)c1ccc(Cl)cc1 | -1.8
CCOC(=O)COc1ccc2c(=O)c(Oc3ccccc3Br)c(C(F)(F)F)oc2c1 | 2
COc1cc2nc(NC(=O)c3ccco3)sc(=O)c2cc1OC | 1
Cn1c(C(=O)N/N=C/c2ccccc2Cl)cnc1SCc1ccc(Cl)cc1 | 0.03
CCOc1ccccc1C1C(C(=O)OCC2CCCO2)=C(C)NC2=C1C(=O)CCC2 (centres undefined) | -1.5
CCN(c1cccc2ccccc12)S(=O)(=O)c1ccc2c(c1)OCC2 | -1.3
CC1=C(C(=O)OCC(C)C)C(c2ccc3c(c2)OCO3)C2=C(CC(c3ccccc3)CC2=O)N1 (centres undefined) | 0.61
CCOC(=O)CSc1nc(SCC(=O)OCC)c2c3c(sc2n1)CCC3 | 2.9
Cc1ccc(C(=O)NC(=S)NNc2ncc(C(F)(F)F)cc2Cl)cc1 | -0.66
COC(=O)C1=C(C)NC(C)=C(C(=O)OC(C)C)C1c1cccc2nonc12 (centres undefined) | -0.72
O=C(CCn1nnc(-c2cccc(Cl)c2Cl)n1)NNC(=S)Nc1ccc(Cl)c(Cl)c1 | 9.4*
CCOc1ccc(C2c3c(oc4ccccc4c3=O)C(=O)N2c2nccs2)cc1OCC (centres undefined) | 0.1
S=C(N/N=C/C=C/c1ccccc1)NC1CC2C=CC1C2 (centres undefined) | 1.2
O=S(=O)(c1cc(C(F)(F)F)cc(C(F)(F)F)c1)N1CCc2c([nH]c3ccccc23)C1C(F)(F)F (centres undefined) | 3.5*
Cn1c(NCc2ccco2)nc2c1c(=O)n(CCc1ccccc1)c(=O)n2C | 1.3
COc1ccc(CNCc2ccc3c(c2)OCO3)cc1OC | -0.8
CC1=CC(C)C2(CO)COC(c3cccnc3)C1C2C (centres undefined) | 0.1
Cc1cc(=O)n2ncnc2n1CC(=O)NN | 3.1*
N/C(=N\S(=O)(=O)c1cc(Cl)sc1Cl)c1ccc(Cl)cc1 | 1.4
O=C(O)C1C2C=CC3(CN(c4ccccc4)C(=O)C13)O2 (centres undefined) | 1.5
